We go through 12 compounds from PubChem BioAssay (NCATS).

A short description of assay [1]: qHTS profiling of the MIPE4 collection as inhibitors of Plasmodium falciparum (3D7) proliferation (AID 743344).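 Also: scaled between DMSO vehicle wells and 0.29 µM artemisinin as full inhibition.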 Particulars: P. falciparum 3D7 in erythrocytes, SYBR Green DNA fluorescence, 72 h; at 28.5 µM unless noted. Summed up:
(§1)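 Parasite DNA was quantified by SYBR Green I fluorescence (ex 485, em 535 nm) after overnight lysis in saponin/Triton buffer at room temperature. Cultures at 0.3% parasitemia and 2.5% hematocrit were first exposed to compound for 72 h at 37 C; signals were normalised to artemisinin (0.29 uM) and vehicle wells.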
(qHTS replaces the single test concentration by a dilution series.)

Assay [2] can be described thus: qHTS profiling of the MIPE4 collection as inhibitors of Plasmodium falciparum (DD2) proliferation (AID 743345). Particulars: P. falciparum Dd2 in erythrocytes, SYBR Green DNA, 72 h; at 28.5 µM unless noted. The essentials: as §1
A short description of assay [3]: qHTS profiling of the MIPE4 collection as inhibitors of Plasmodium falciparum (DD2) proliferation (Rep 2) (AID 743346). Particulars: P. falciparum Dd2 in erythrocytes, SYBR Green DNA, 72 h; at 28.5 µM unless noted. Summed up:
as §1

Assay [4] in a line: High-throughput drug toxicity screening in the BPDCN cell line Gen2.2 (AID 1224824).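 Also: cells exposed to compounds for 48 h before reading.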 The following applies: Gen2.2 BPDCN cells; at 45.8 µM (top of the series) unless noted. Summed up: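 Gen2.2 cells, 500 per well in phenol red-free RPMI with 10% FBS, exposed to compounds 48 h at 37 C, 5% CO2; viability by CellTiter-Glo luminescence. Percent activity scaled to DMSO (100%) and 9.2 uM bortezomib final (0%).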

A short description of assay [5]: High-throughput drug toxicity screening in the BPDCN cell line Cal-1 (AID 1224825). The following applies: Cal-1 BPDCN cell viability, qHTS; at 45.8 µM (top of the series) unless noted. The essentials:
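Viability of the BPDCN line Cal-1 is measured as ATP-based luminescence (CellTiter-Glo) following 48 h incubation with compounds. Percent activity uses DMSO-treated wells as 100% and 9.2 uM bortezomib as 0%.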

Assay [6] is described as follows: qHTS assay for measurement of the activity of small molecule inhibitors on Zika virus induced Caspase-3 activity in human iPSC derived neural progenitor cells (hNPCs) (AID 1224857; active = well fitted curve in the direction sought with a large enough effect; an effect the other way counts as inactive or inconclusive; also: nearly all actives have a fitted effect of over 65% in size; also: potency is read from the fitted curve at half-maximal effect). Summed up: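 Caspase-3/7 induction by a 6-hour ZIKV infection was quantified with a luminescent Caspase-Glo 3/7 reagent incubated 30 minutes at room temperature. Compounds were preincubated with hNPCs for 1 hour; inhibition was calculated against uninfected and infected control wells.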

Assay [7] is described as follows: qHTS profiling of the MIPE4 collection as inhibitors of Plasmodium falciparum (HB3) proliferation (AID 743347).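 Also: plate controls were DMSO vehicle wells for no effect and artemisinin wells for full effect.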 The following applies: P. falciparum HB3 in erythrocytes, SYBR Green DNA, 72 h; at 28.5 µM unless noted. The essentials: as §1
Assay [8] can be described thus: qHTS assay for measurement of the activity of small molecule inhibitors on Zika virus induced Caspase-3 activity in human astrocytoma cells (AID 1224859; active = well fitted curve in the direction sought with a large enough effect; an effect the other way counts as inactive or inconclusive;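 also: plate controls were ZIKV-infected untreated cells for no effect and uninfected cells for full effect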). The essentials:
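In SNB-19 cells plated at 250 cells/well and grown 16-20 h, compounds were applied 1 h before ZIKV (2 FFU/cell). Six hours later caspase-3/7 luminescence was recorded.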

A short description of assay [9]: qHTS Screen of the MIPE 4.0 Collection Against Ewings Sarcoma (RDES) (AID 1259252; active = well fitted curve in the direction sought with a large enough effect; an effect the other way counts as inactive or inconclusive; also: nearly all actives have a fitted effect of over 35% in size; also: potency is read from the fitted curve at half-maximal effect). Summed up: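 Here, cells in 5% FBS RPMI were exposed for two days (48 h) to compound dilutions added four hours after plating. ATP-based CellTiter-Glo luminescence measured viability, normalized to vehicle and no-cell blanks.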
Assay [10] concerns the target T1, Hexokinase-4 (Homo sapiens) + Glucokinase regulatory protein (Homo sapiens) (UniProt P35557+Q14397). The assay is described as follows: qHTS assay for inhibitors of recombinant human GCK-GKRP interaction: ADP-Glo assay (AID 743206; active = well fitted curve in the direction sought with a large enough effect; an effect the other way counts as inactive or inconclusive;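 also: plate controls were DMSO plus enzyme for no effect and no enzyme for full effect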). Summed up:
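Pin-transferred compounds meet a 15 nM GST-GCK/15 nM FLAG-GKRP/2 uM S6P mix (dispense concentrations). ATP is then added to 0.4 mM final with 5 mM glucose, and the reaction runs 60 min at room temperature. ADP is quantified luminescently.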

For assay [11], the target named is T1, Hexokinase-4 (Homo sapiens) + Glucokinase regulatory protein (Homo sapiens). The assay is described as follows: qHTS assay for inhibitors of recombinant human GCK-GKRP interaction: HTRF assay (AID 743207; active = well fitted curve in the direction sought with a large enough effect; an effect the other way counts as inactive or inconclusive;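 also: 0% = DMSO with GCK present and -100% = DMSO wells lacking GCK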). The essentials: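 HTRF binding of 5 nM GST-GCK and 5 nM FLAG-GKRP with 2 uM S6P in pH 7.1 Hepes buffer (MgCl2, KCl, DTT, Tween 20, BSA). Anti-FLAG XL665 and anti-GST donor added, 60 min at room temperature; 665/615 nm read, normalized to with- and without-GCK controls.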

Inconclusive results are not listed. Calls of active or inactive are those of the source. Unless noted, no rule for the calls is given here.

T1 sequence (P35557 whole entry, looked up): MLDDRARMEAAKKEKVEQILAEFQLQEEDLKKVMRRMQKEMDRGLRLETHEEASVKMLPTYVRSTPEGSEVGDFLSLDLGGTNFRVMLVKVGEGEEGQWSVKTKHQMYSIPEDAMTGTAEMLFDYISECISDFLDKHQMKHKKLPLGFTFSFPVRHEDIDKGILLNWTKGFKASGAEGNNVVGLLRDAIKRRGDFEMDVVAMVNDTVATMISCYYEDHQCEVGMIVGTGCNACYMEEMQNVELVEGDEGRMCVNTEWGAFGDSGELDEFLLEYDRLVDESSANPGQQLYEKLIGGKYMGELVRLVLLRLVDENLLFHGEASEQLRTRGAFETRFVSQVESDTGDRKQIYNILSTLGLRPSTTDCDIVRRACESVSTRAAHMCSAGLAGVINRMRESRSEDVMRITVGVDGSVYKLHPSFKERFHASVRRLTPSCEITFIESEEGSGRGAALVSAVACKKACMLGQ
T1 sequence (Q14397 whole entry, looked up): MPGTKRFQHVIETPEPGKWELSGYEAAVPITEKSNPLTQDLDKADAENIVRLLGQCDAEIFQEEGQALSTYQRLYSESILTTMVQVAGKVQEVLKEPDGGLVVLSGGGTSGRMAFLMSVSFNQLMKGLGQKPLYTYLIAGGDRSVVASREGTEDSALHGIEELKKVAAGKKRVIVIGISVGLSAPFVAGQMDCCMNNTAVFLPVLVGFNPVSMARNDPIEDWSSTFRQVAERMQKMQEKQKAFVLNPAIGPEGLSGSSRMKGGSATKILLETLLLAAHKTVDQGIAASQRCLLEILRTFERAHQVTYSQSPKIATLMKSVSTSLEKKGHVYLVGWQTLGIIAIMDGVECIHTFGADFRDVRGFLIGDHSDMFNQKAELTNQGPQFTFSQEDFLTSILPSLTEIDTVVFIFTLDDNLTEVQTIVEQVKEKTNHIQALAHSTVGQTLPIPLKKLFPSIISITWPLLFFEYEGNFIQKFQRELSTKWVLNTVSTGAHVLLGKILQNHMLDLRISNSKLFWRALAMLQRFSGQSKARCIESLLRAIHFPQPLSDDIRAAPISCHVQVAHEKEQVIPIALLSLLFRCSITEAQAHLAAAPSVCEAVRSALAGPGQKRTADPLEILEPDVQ

Compound `O=C(Nc1c(Cl)cncc1Cl)c1ccc(OC(F)F)c(OCC2CC2)c1` came in with a parasite growth, % of DMSO control in [1] of 109%. In assay [2], the parasite growth remaining, % of DMSO control (lower = more inhibition) turned out to be 100%. Further, in assay [3], the parasite growth, % of control (lower = inhibition) stood at 67.9%. The cell viability, % of control (lower = more cytotoxic) in assay [4] was 134%. Also, the viability (% of control) in assay [5] came out at 105%. The Potency result in assay [6] is “inactive”.
Regarding `O=c1cc(-c2cccc3c2Sc2ccccc2S3)oc(N2CCOCC2)c1`, the parasite growth, % of DMSO control in [1] is 64.9%. Further, the parasite growth remaining, % of DMSO control (lower = more inhibition) in assay [2] turned out to be 90.2%. Besides, the parasite growth, % of control (lower = inhibition) in assay [3] amounted to 61.1%. The compound further displayed a growth, % of control in assay [7] of 39.5%. Also, the cell viability, % of control (lower = more cytotoxic) in [4] turned out to be 22.3%. In assay [5], the viability (% of control) amounted to 35.7%. The Potency entry in assay [6] was “inactive”.
`Cn1c(N2CCCCS2(=O)=O)nc(C(=O)NCc2ccc(F)cc2)c(O)c1=O`: the parasite growth, % of DMSO control in assay [1] is 101%. Besides, the parasite growth remaining, % of DMSO control (lower = more inhibition) in assay [2] is 104%. Also, in assay [3], the parasite growth, % of control (lower = inhibition) was determined as 83.1%. In addition, the growth, % of control in assay [7] stood at 62.6%. Besides, in [4], the cell viability, % of control (lower = more cytotoxic) was found to be 60.2%. In assay [5], the viability (% of control) stood at 96.9%. For the same compound, in [6], the Potency result is “inactive”.
As for `CCCCCCCCCCCC1=C(O)C(=O)C=C(O)C1=O`, the parasite growth, % of DMSO control in [1] amounted to 54.7%. The parasite growth remaining, % of DMSO control (lower = more inhibition) in [2] stood at 63.9%. The parasite growth, % of control (lower = inhibition) in [3] is 16.4%. For the same compound, the cell viability, % of control (lower = more cytotoxic) in assay [4] came to 52.7%. For the same compound, in assay [5], the viability (% of control) was found to be 15.1%. Further, the Potency result in assay [6] was “inactive”.
For `CCc1ccc(C=C2SC(=S)NC2=O)cc1`, the parasite growth, % of DMSO control in assay [1] was 77.1%. For the same compound, the parasite growth remaining, % of DMSO control (lower = more inhibition) in [2] was 93.8%. Moreover, the parasite growth, % of control (lower = inhibition) in assay [3] is 115%. Moreover, in [7], the growth, % of control came to 87.9%. In addition, in assay [4], the cell viability, % of control (lower = more cytotoxic) came out at 159%. For the same compound, the viability (% of control) in [5] turned out to be 83.2%. Moreover, in assay [6], the Potency was 20.9 µM (active).
Take `C[C@H]1[C@H](NC(=O)C(=NOC(C)(C)C(=O)O)c2csc(N)n2)C(=O)N1S(=O)(=O)O`: the growth, % of control in assay [7] came out at 102%. In assay [4], the cell viability, % of control (lower = more cytotoxic) came out at 120%. Also, the viability (% of control) in assay [5] came to 121%. Also, in assay [6], the Potency entry is “inactive”.
For `COc1ccc2cc(-c3nc(-c4ccc(S(C)=O)cc4)[nH]c3-c3ccncc3)ccc2c1` (stereo unspecified), the parasite growth, % of DMSO control in assay [1] was 6.21%. The parasite growth remaining, % of DMSO control (lower = more inhibition) in assay [2] came out at 9.3%. The parasite growth, % of control (lower = inhibition) in assay [3] came out at 10.6%. For the same compound, the growth, % of control in assay [7] was found to be 3.67%. Also, the cell viability, % of control (lower = more cytotoxic) in assay [4] turned out to be 470%. For the same compound, the viability (% of control) in assay [5] is 65.1%. In [6], the Potency result was “inactive”.
As for `C=C1C(=O)[C@@]23C(CC[C@@H]1[C@H]2O)[C@@]12CO[C@]3(O)[C@@H](O)[C@@H]1C(C)(C)CC[C@@H]2O` (stereo partly specified), the parasite growth, % of DMSO control in [1] is 33.5%. Further, the parasite growth remaining, % of DMSO control (lower = more inhibition) in assay [2] is 75.5%. Besides, the parasite growth, % of control (lower = inhibition) in assay [3] was found to be 18.4%. In assay [7], this compound returned a growth, % of control of 5.26%. Moreover, in assay [4], the cell viability, % of control (lower = more cytotoxic) was 2.66%. For the same compound, the viability (% of control) in assay [5] was determined as 2.13%. For the same compound, the Potency entry in [8] was “inactive”. The Potency in [9] is 7.43 µM (active).
With `C=C1C(=O)OC2C=C(C)CCC=C(C)CCC12` (stereo unspecified), the parasite growth, % of DMSO control in assay [1] was determined as 238%. The parasite growth remaining, % of DMSO control (lower = more inhibition) in [2] is 104%. Also, the parasite growth, % of control (lower = inhibition) in assay [3] was 108%. The same compound showed a growth, % of control in assay [7] of 559%. In addition, the cell viability, % of control (lower = more cytotoxic) in assay [4] is 10.5%. Moreover, the viability (% of control) in [5] was 11.5%. Moreover, in [6], the Potency entry is “inactive”.
With `COc1cc(NC(=O)c2ccc(-c3ccc(Cl)cc3)o2)cc(OC)c1`, the parasite growth, % of DMSO control in [1] is 97.8%. For the same compound, the parasite growth remaining, % of DMSO control (lower = more inhibition) in assay [2] was 97.8%. Also, the parasite growth, % of control (lower = inhibition) in assay [3] came to 99.4%. For the same compound, in assay [4], the cell viability, % of control (lower = more cytotoxic) is 9.04%. Moreover, the viability (% of control) in assay [5] is 6.59%. Further, in assay [6], the Potency entry was “inactive”.
Take `COc1ccc(Cc2nccc3cc(OC)c(OC)cc23)cc1OC`: the result in assay [10] and in [11] was inactive. For the same compound, the parasite growth, % of DMSO control in assay [1] worked out at 5.44%. For the same compound, in [2], the parasite growth remaining, % of DMSO control (lower = more inhibition) is 11.3%. The parasite growth, % of control (lower = inhibition) in assay [3] turned out to be 18.7%. This compound came in with a growth, % of control in assay [7] of 2.71%. Also, in assay [4], the cell viability, % of control (lower = more cytotoxic) was determined as 47.4%. Also, the viability (% of control) in assay [5] amounted to 96.9%. The Potency in assay [9] was 20.9 µM (active).
With `CO[C@H]1C(=O)[C@]2(C)[C@@H](OC)C[C@H]3OC[C@@]3(OC(C)=O)[C@H]2[C@H](OC(=O)c2ccccc2)[C@]2(O)C[C@H](OC(=O)[C@H](O)[C@@H](NC(=O)OC(C)(C)C)c3ccccc3)C(C)=C1C2(C)C`, the parasite growth, % of DMSO control in assay [1] is 4.99%. Besides, in assay [2], the parasite growth remaining, % of DMSO control (lower = more inhibition) was 13.7%. Further, the parasite growth, % of control (lower = inhibition) in assay [3] was 21.2%. The compound further registered a growth, % of control in assay [7] of 3.01%. In [4], the cell viability, % of control (lower = more cytotoxic) came to 28.9%. In assay [5], the viability (% of control) came out at 13%. In addition, in assay [9], the Potency entry was “inactive”.
